Measured values as given in PubChem BioAssay AID1508600 (Functional Genomics Laboratory (NCATS/FGL), 2020).
Out of some 53,000 sequences screened, about 3,700 (7%) were called active. Only a selection was taken, and actives are over-represented in it overall. A number with no mark means an inactive call.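 How the source made its calls: active means gene knockdowns whose robust z-score for IL-1 alpha signal is at least 2 or at most -2, so actives lie on both sides; inactive means the rest.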

experiment: Components of the Cytosolic LPS Sensing Pathway: Gene Identification via Genome-wide siRNA Screen; conditions: RAW264.7 macrophages, IL-1a HTRF, actives lie on both sides, screened at 100 nM (by protocol), cells primed 5 h with Pam3CSK4 first;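 further: robust z of the log signal after scaling to non-targeting control siRNA wells of the plate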
Outline: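 Supernatant IL-1a by HTRF from RAW264.7 cells primed with Pam3CSK4 (5 hours) and transfected with LipidA (24 hour) after 48h siRNA knockdown at 100 nM; cell viability checked with CellTiter-Glo.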

| Sequence | z-score |
| --- | --- |
| CCUCCUUUUUUCUCUGUCUTT against Ugt1a9 | -2.79 (active) |
| GGAAUUUCAGGAGAUACUGTT against C1qtnf12 | -1.04 |
| GCCGAUUCUUCAAUGUGCGTT against Ribc1 | -0.242 |
| GGGCAAACCCAAGACCUUATT against Sgms2 | -0.0749 |
| GGUAAGAAAACUGACCUUATT against Abra | -0.787 |
| CCAAAGCUAAAACGGGUGGTT against Tppp3 | 0.597 |
| GGUCUGAGUUUUAAACAGUTT against Gmfb | 1.13 |
| GGUUUAACUAGAAUUUGGUTT against Cyp2ab1 | 1.75 |
| GGGCUGAUGAGCAAAGCAUTT against Setd4 | -1.01 |
| CCUCAAACUAACCACUCACTT against Olfr1045 | -1.13 |
| CCGAAGACUAGCUAAUUUUTT against Sult1c1 | 1.17 |
| GCUCCUGAACUAAUACAAGTT against Melk | 5 (active) |
| GGAGCUGGUGGAUCUGAAGTT against Ubfd1 | 1.26 |
| GGCCAUACGGACCAUGUAUTT against Slc25a19 | -1.25 |
| GGACCAAGAACCAGCAAUGTT against Defb6 | -0.69 |
| GGACUUAUCUCAUCCAAGATT against Gm9946 | 0.39 |
| GGUUCUCUGAUACCCACUCTT against Mgat4e | 0.44 |
| GGUAAGAAGACAAACACUCTT against Ly6g6d | 0.237 |
| CGCGAGCUCAGAAUACAUGTT against Btn1a1 | 2.5 (active) |
| CCAUAAGCGAAAUGCCUUCTT against Areg | 0.201 |
| GGAACAUUUGAAGUGCAAATT against Ilf2 | -0.45 |
| CGACAAUACUCUCUUCAAGTT against Fst | 0.691 |

| Sequence | z-score |
| --- | --- |
| GCUGCACGAUGCAUGGUUUTT against Asic3 | 1.43 |
| GGAUAUGUCGGAAAAAGCCTT against Cfh | 0.271 |
| AUGUCAGCGGCCCUAGAUGTT against Adam34l | -2.09 (active) |
| GGUCAUUCUAAUGACAAUCTT against Atg14 | -0.014 |
| GCAAGGUAUUCCAUGCUCATT against Psg27 | -0.616 |
| GCUGUAAGCUACCGUCUGUTT against Panx2 | 1.54 |
| GAUAAUGACCAGGCUACCATT against Magea7-ps | 0.069 |
| GGUGUAUUUUUUCACUGUUTT against Olfr339 | -1.52 |
| GGGAAGAACUGUGAUUAUUTT against Hspd1 | 0.625 |
| CCAAUAAAAGUUGAGAGCUTT against Krt18 | -0.272 |
| GGCUUAUCAUAUGAAGACATT against Aplp2 | 2.33 (active) |
| CCUUCUAGUACAAAAGUUGTT against Jmjd1c | 1.32 |
| GGGAUAGCUGUCUUUCAUUTT against Extl3 | -1.02 |
| GGAGUCACACCUGAAUUGCTT against Cep89 | 0.129 |
| GGUAAUACAACUGAGAACUTT against Zfp2 | 0.39 |
| GCGAGCUAUUCUUCCUUGUTT against Eif4a1 | -2.13 (active) |
| GCACUUAUGGUUUAGAUGUTT against Prdm8 | -0.127 |
| GGGCAAGGAGACAGAAUUCTT against Fgf18 | 0.927 |
| CCCACAGGGAUUUAUUUAUTT against Slc37a1 | -0.362 |
| GCAUUACACUGUUAAUGUUTT against Gopc | -0.138 |
| GGUAAGAGGAUCCAAGGUGTT against Fam131a | 0.0909 |
| GGCAUUUAGUAAAACCCUUTT against Rnf144a | -2.43 (active) |

| Sequence | z-score |
| --- | --- |
| GGUAUUAUGAGACAGGAAGTT against Pax5 | -1.61 |
| GGAAAAGAAAGAUGUGACUTT against Trappc9 | -2.55 (active) |
| GGCCAUGGUGGCGUGUUAUTT against Egln2 | -0.524 |
| GGUUUACAGCAUCAUUAAATT against Shmt1 | 0.345 |
| GGAUUUCAAAUGGAAACAATT against Vmn1r45 | -1.15 |
| GGAUCGAGACAAGGCCAAATT against Fes | 3.22 (active) |
| GGCUUACGUGGUGUGCACUTT against Galr1 | 0.345 |
| GGAAGAAUGUAAGUAUACCTT against Zscan12 | 1.68 |
| CCUGAAGUGGAGAUUCAACTT against Kcnj6 | -1.27 |
| CCUCUUAGCUAGAUCUUACTT against Smu1 | -2.41 (active) |
| CCCUCUGGAUGGAUCUUCATT against Fbp2 | -1.3 |
| CCAUUUCUUUCAGUGGCUGTT against Olfr48 | -0.47 |
| CGAGGACAAAAAUACCGACTT against Supt6 | -1.51 |
| GCCUUUUUACAGCUCAGGUTT against Zfp975 | -0.623 |
| CGUGGAAAUGUCUUAAAUCTT against Folh1 | 0.412 |
| GGUUCUUUCGACUUCCUGCTT against Ccbe1 | -0.166 |
| GGAUGAAGAUGAAAAAGAUTT against Hoxc9 | -0.247 |
| GGUGCCAACCUCAAUUCAUTT against Hnf4a | 1.9 |
| GGUGGACAUUCCUAAGAUUTT against Ago1 | -0.97 |
| GGAUCUUUACUGCUUUGUGTT against Picalm | 2.42 (active) |
| GGAGGUUUUCAUGGUUAUCTT against Nrgn | 0.0293 |
| CGACCACAUGAGGAUGCAUTT against Zbtb20 | -0.974 |

| Sequence | z-score |
| --- | --- |
| CCCUAGUGAUAAGGAAUGCTT against Cxcl9 | 0.228 |
| GGUUCUGUCUUUUACUUUCTT against Olfr1496 | 0.232 |
| GGAACGUGUUCAAAAGAGUTT against Sos1 | 2.22 (active) |
| GGCUUUGAAGAAGAGCUUUTT against Atp6v0a4 | -0.775 |
| GGUGAGGAGGAAAUCCUGCTT against Rdh10 | -1.21 |
| CCCUCACAAUGAUCGAUUUTT against Tkt | -0.885 |
| GCGAACCCUAAGUAAGAAGTT against U2surp | -0.989 |
| GGUACACAUGAGACAAUAUTT against Whamm | -2.18 (active) |
| GGACAGAUUUUCACCAUUCTT against Slc1a4 | -0.593 |
| GGAAGAUGGGCAAGAUGAUTT against Sash3 | -0.183 |
| GGUGACAGGAAAGUUCUGUTT against Gsdmc2 | 2.07 (active) |
| GGAGCAGACGAUAUGCAGATT against Copb2 | 0.559 |
| CCGAGACAUAUACAAAGGATT against Klkb1 | -0.36 |
| CCCAUGGAAUGAAAACAACTT against Gm4894 | 2.58 (active) |
| GGAGAAUUAAAAUGUGAAGTT against Hsd17b4 | 0.161 |
| GCCGAUGAUACCAAACCGATT against Oser1 | 0.151 |
| GGAUCAAACAAAUCAUCAATT against Plscr4 | -0.895 |
| GGAGCAGCAGAAGAUCCUUTT against Olfr47 | 2.52 (active) |
| GGUGUCCACGGUGGUUUGATT against Pfn1 | -0.268 |
| CCUAACAUAGUAUAGCCUUTT against Zfp868 | -0.0695 |
| CGGUUCCAACCUUGAAAAATT against H1f10 | -0.676 |
| CGGCCUACAACUACCCAACTT against Tekt3 | 1.02 |

| Sequence | z-score |
| --- | --- |
| GGGCCUUGUUUUAGGAAUUTT against Lap3 | 2.2 (active) |
| GGAAAAAUACUCCAUAUUCTT against Enam | 0.0353 |
| GGCGCAACGAAUAAAAAUATT against D630023F18Rik | -0.581 |
| GGGAGAAUUUUUGUGCAAGTT against Capza3 | 0.437 |
| GGUUUCUAUAAAUCUCCCUTT against Eif4b | 0.895 |
| GGUUUGAUCUCAUUUUCCUTT against Mcm4 | 2.92 (active) |
| GCUCGAGGCUUAGAAGACUTT against Hspb3 | 2.23 (active) |
| GCCGCUUAGAGGCUCAUCUTT against Nfe2l2 | -1.86 |
| GGCAUAGUUGCUGUUCUCUTT against Slc9a9 | -0.871 |
| GGAUGUGAUGACUCAUUUUTT against Zbtb8os | 0.976 |
| CCGGAGUUAUACCGUAAGATT against Plaur | -0.671 |
| GGAUCACAGUCUCUUCGGUTT against Fgf20 | 0.473 |
| GGAUGAUCGCUUUUGCUAUTT against Caly | 2.02 (active) |
| GGUUAUCAGAGGUUUAGUUTT against Oser1 | 0.23 |
| GCCUAUCAGAAGCUGUUAATT against Eif2ak2 | 3.59 (active) |
| GCUAAAAAUGGUUGUGUGATT against Six3os1 | -1.62 |
| CGACUAUCAGCAGCUGAAGTT against Igf1r | 5.27 (active) |
| GGAACUAAAUGUGAAACAUTT against Ift52 | -2.07 (active) |
| GGUUCUGCACAUCUGAACATT against Cst3 | -0.109 |
| GGCCAAAAGUAUGAAAGUATT against Tspan1 | 0.45 |
